Screening results (PubChem)
A selection: hits, their analogues and other compounds. The true share with any hit is near 11%.
Insulin prom up = MIN6 insulin promoter up-regulation | AID 1625 | z-score at 5 µM | MIN6 insulin promoter-GFP reporter, high-content imaging; stronger effect = higher value | 190,000 compounds, 0.3% hits;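 active means z-score above 3 at 5 µM with at least 500 cells counted in the well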
Autophagy mod = autophagy modulation, high-content screen. MEF GFP-LC3 puncta imaging; test concentration mostly 10 µM. 190,000 compounds, 0.98% hits. calls only at 10 µM (by protocol). AID 463193;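 active means percentage of spot-positive cells more than 3 SD above its plate mean, without a fluorescence outlier flag or 80% toxicity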;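 further: spot-positive cell cutoff set from DMSO-treated cells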
Insulin prom inh = TRM-6 insulin promoter activity inhibition. 130,000 compounds, 0.9% hits. inhibition, % at 2 µM. TRM-6 cells (human fetal islet line), insulin promoter-eGFP reporter, imaging; reporter expression induced with tamoxifen;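 active means inhibition above the mean plus 3 SD, with well images judged a real hit on visual review, cut at about 60% in these data, passing the limit was not always enough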
L major viab = Leishmania major promastigote growth inhibition | Leishmania major promastigotes, resazurin fluorescence viability | inhibition, % at 10 µM | 200,000 compounds, 9% hits; in the data active means inhibition above about 50%;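 further: promastigotes grown with compound for 44 hours at 28 °C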
WT yeast gro inh = growth inhibition of WT yeast, mitochondrial fusion screen. mitochondrial fusion phenotypic screen, WT strain. inhibition, % at 10 µM. 190,000 compounds, 2.1% hits. AID 1362; in the data active means inhibition above about 58%; tested in S. cerevisiae
* marks the source's active call; other numbers are inactive results.

For Fc1ccc(-c2cc3nc(-c4ccccc4)cc(N4CCOCC4)n3n2)cc1 the results were Insulin prom up -0.14, Autophagy mod inactive, Insulin prom inh 25.0 and L major viab 6.2.
CCCCCn1c(=O)c2ccccc2n2c(CCl)nnc12 was read as Insulin prom up -0.62, Autophagy mod inactive, L major viab 87.2* and WT yeast gro inh -16.1.
Screening Cc1[nH]c2ccc(F)cc2c1CCN(Cc1ccncc1)C(=S)Nc1ccc(F)cc1 returned Insulin prom up -1.23, Autophagy mod inactive, Insulin prom inh -45.5, L major viab 99.0* and WT yeast gro inh -36.0.
Screening O/N=C(\c1ccc(Cl)cc1Cl)c1ncc(C(F)(F)F)cc1Cl returned Insulin prom up 1.93, Autophagy mod inactive, Insulin prom inh -6.2, L major viab 2.4 and WT yeast gro inh 85.1*.
Screening O=C1NCCC/C1=N/Nc1cc(F)ccc1F returned Insulin prom up -0.01.
CCOC(=O)C(Oc1ccc2c(-c3ccccc3)cc(=O)oc2c1)c1ccccc1 (configuration not stated) was read as Insulin prom up -0.1, Autophagy mod inactive, Insulin prom inh 7.4, L major viab 78.4* and WT yeast gro inh 11.5.
`Nc1cccc(C2=Nc3cccc4cccc(c34)N2)c1` gave Insulin prom up 0.05, Autophagy mod inactive, L major viab 0.3 and WT yeast gro inh 37.8.
For O=C1c2ccccc2C2=Nc3ccccc3SC(c3ccc(Cl)cc3)C12 (configuration not stated) the results were Insulin prom up 0.23, Autophagy mod inactive, Insulin prom inh 16.7, L major viab 98.7* and WT yeast gro inh 82.7*.
Screening COc1ccc(/C(N)=N/OC(=O)CSc2ccccc2)cc1OC returned Insulin prom up -0.05, Autophagy mod inactive, Insulin prom inh 33.3, L major viab 7.7 and WT yeast gro inh 20.2.
Screening CC(C)(C)OC(=O)N1CCC[C@H]1c1nnc(SCc2cccc(Cl)c2)o1 returned Insulin prom up -0.26.
For Cc1ccc(C)c(N(C(=O)CCC(=O)Nc2cc(C)on2)C(C(=O)NC2CCCC2)c2ccco2)c1 (configuration not stated) the results were Insulin prom up -1.3, Autophagy mod inactive, Insulin prom inh -58.1, L major viab 89.7* and WT yeast gro inh 9.1.
Screening COc1cc(-c2nc3ccc4ccccc4c3c3c2CCC3)cc(OC)c1O returned Insulin prom up -1.22, Autophagy mod inactive, Insulin prom inh 11.5, L major viab 98.9* and WT yeast gro inh 97.9*.
Cn1c(=O)c2c(nc(-n3ccnc3)n2Cc2ccc(Cl)cc2Cl)n(C)c1=O was read as Insulin prom up -0.29, Autophagy mod inactive, L major viab 83.7* and WT yeast gro inh -6.2.
`CC1CCCCC1NC(=O)/C(C#N)=C/c1ccc2c(c1)OCCO2` (configuration not stated) gave Insulin prom up -0.25, Autophagy mod inactive, Insulin prom inh -125.0, L major viab 59.3* and WT yeast gro inh 0.1.
`CC(C)(C)OC(=O)N[C@@H](Cc1ccccc1)c1nnc(S(=O)(=O)Cc2cccc(F)c2)o1` gave Autophagy mod inactive, Insulin prom inh -200.0, L major viab 3.1 and WT yeast gro inh -22.1.
CCNC(=S)N(Cc1cc2c(C)ccc(C)c2[nH]c1=O)C1CCCC1 was read as Insulin prom up 0.65, Autophagy mod inactive, Insulin prom inh 0.0, L major viab 66.6* and WT yeast gro inh -8.6.
`CCOC(=O)c1ccc(NC(=S)N2CCC(O)CC2)cc1` gave Insulin prom up 0.03, Autophagy mod inactive, Insulin prom inh 6.7, L major viab -2.0 and WT yeast gro inh -17.2.
O=C(NC1CCS(=O)(=O)C1)c1cc(-c2ccccc2)nc2ccccc12 (configuration not stated) was read as Insulin prom up 0.12, Autophagy mod inactive, L major viab 11.6 and WT yeast gro inh 1.2.
For Cc1[nH]c2ccccc2c1C(=O)CCl the results were Insulin prom up -0.65, Autophagy mod active, L major viab 99.0* and WT yeast gro inh -31.2.
For CN(C)c1ncnc2c1ncn2C1OC(CO)C(O)C1O (configuration not stated) the results were Insulin prom up -2.05, Autophagy mod inactive, Insulin prom inh 91.7* and L major viab -4.1.
For COC(=O)c1ccc(COC(=O)CCC(=O)c2cccs2)cc1 the results were Insulin prom up 0.76, Autophagy mod inactive, Insulin prom inh 0.0, L major viab -2.8 and WT yeast gro inh -11.6.
